KCNQ2 block – KCNQ2 (rat) channel inhibition; O88943; CHO-K1 KCNQ2, FluxOR thallium flux, 20 min; active compounds read low; B-score at 10 µM; 1.1% of 310,000 active; AID 2156;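 active means fluorescence ratio B-score at most minus 3 library SDs, with starting brightness B-score within 2 library SDs, cut at about -5.5 in these data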
KCNQ2 pot – potentiators of rat KCNQ2 potassium channel; O88943; B-score at 10 µM; AID 2239; CHO-K1 KCNQ2, FluxOR thallium flux fluorescence; active compounds read high; 0.54% of 310,000 active;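 active means fluorescence ratio B-score at least 3 SD of library B-scores, with initial fluorescence B-score within 3 of them, cut at about 5.3 in these data; same plate scores as AID 2156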;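 further: B-score of peak minus minimum over baseline fluorescence ratio after K+ and Tl+ stimulus; positive B-score means potentiation of KCNQ2 with more thallium influx and brighter signal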
KCNQ2 block conf – confirmation of rat KCNQ2 potassium channel inhibitors. KCNQ2-expressing cells, thallium flux, inhibition; active compounds read low. 57% of 1,000 active. shares compounds with KCNQ2 block. AID 493025. activity change, negative = inhibition, % at 10 µM
KCNQ1 spec – KCNQ2 inhibitor that also affects human KCNQ1 channel. shares compounds with KCNQ2 block. KCNQ1-expressing cells, FluxOR thallium flux fluorescence; active compounds read low. activity change, negative = inhibition, % at 10 µM. 15% of 1,000 active;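 active means activity change at least 3 SD of negative controls below their mean in both duplicate wells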;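 further: CHO cells stably transfected with KCNQ1 and depolarized by potassium stimulus; peak minus minimum fluorescence over baseline after thallium addition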
CHO parental ctr – counter-screen for KCNQ2 inhibitors: effect in parental CHO cells; shares compounds with KCNQ2 block; thallium flux counter-screen; active compounds read low; activity change, % at 10 µM; 14% of 1,000 active
KCNQ2 patch conf – confirmation of rat KCNQ2 potassium channel inhibitors | shares compounds with KCNQ2 block | AID 588531 | calls only at 10 µM | 49% of 550 active | KCNQ2-expressing cells, automated patch clamp current
Kir21 confirm – confirmation of mouse Kir2.1 potassium channel inhibitors; shares compounds with KCNQ2 pot; Kir2.1-expressing cells, FluxOR thallium flux fluorescence; active compounds read low; Tl flux remaining, % of negative control (active compounds read low), % at 10 µM; 41% of 2,300 active; AID 2032;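 active means Primary-screen hit whose thallium flux fell at least 3 control SD below untreated wells in both duplicates, with normal baseline fluorescence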
Target sequence (P35561 whole entry, looked up): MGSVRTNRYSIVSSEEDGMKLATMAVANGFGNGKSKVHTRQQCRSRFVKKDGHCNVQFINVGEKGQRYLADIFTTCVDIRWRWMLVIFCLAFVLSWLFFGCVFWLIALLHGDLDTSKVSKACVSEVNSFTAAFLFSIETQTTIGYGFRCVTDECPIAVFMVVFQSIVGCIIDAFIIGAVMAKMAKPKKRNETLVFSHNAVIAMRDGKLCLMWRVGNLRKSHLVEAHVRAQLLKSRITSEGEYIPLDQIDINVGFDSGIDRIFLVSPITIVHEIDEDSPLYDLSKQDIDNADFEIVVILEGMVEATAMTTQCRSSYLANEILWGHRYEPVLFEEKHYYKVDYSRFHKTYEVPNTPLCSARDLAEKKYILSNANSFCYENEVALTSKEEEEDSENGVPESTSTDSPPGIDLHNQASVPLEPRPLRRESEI
HEK293 ctr – alters thallium flux in parental HEK293 cells, Kir2.1 counter-screen; shares compounds with KCNQ2 pot; FluxOR thallium flux fluorescence; 0% = unstimulated blank wells; FluxOR signal as % of negative control (100 = no effect), % at 10 µM; 19% of 2,300 active; AID 2105;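 active means dye signal at least 3 control SD above or below untreated wells in both duplicates, raw fluorescence within 3, either direction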;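 further: percent is based on the flux ratio of peak minus minimum fluorescence over baseline F0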
Large screens that a line does not name were inactive (follow-up assays come after a bar, where shown). Sampled rows, rich in hits. Any-hit rate of the full collection: about 1.6%. Unless noted, how the calls were made is not given here.

Cc1ccc(-c2cc(-c3ccccc3)cc(-c3ccccc3)[n+]2-c2ccccc2C(=O)O)cc1	none (no result: KCNQ2 pot)
CCC(C#N)(CC)P(=S)(c1ccccc1)c1ccccc1	KCNQ2 block -8.64 | KCNQ2 block conf inactive | KCNQ1 spec inactive | CHO parental ctr inactive
CCOC(=O)c1c(NC(NC(=O)CF)C(Cl)(Cl)Cl)sc2c1CCCC2 (centres undefined)	KCNQ2 block -8.37 | KCNQ2 block conf -29.0% | KCNQ1 spec inactive | CHO parental ctr inactive | KCNQ2 patch conf inactive
Clc1ccc(C[n+]2c(-c3ccccc3)cc(-c3ccccc3)cc2-c2ccccc2)cc1	KCNQ2 block -7.22 | Kir21 confirm 17.0% | HEK293 ctr inactive
Clc1ccc(COC(Cn2ccnc2)c2ccc(Cl)cc2Cl)c(Cl)c1 (centres undefined)	KCNQ2 block -7.31 | KCNQ2 block conf -38.0% | KCNQ1 spec -42.0% | CHO parental ctr -34.5% | KCNQ2 patch conf inactive
CCC(=O)O[C@@H]1[C@@H](OC(C)=O)[C@@]2(O)C(C[C@H](O)C2(C)C)[C@](C)(O)[C@H]2CC[C@@H]3[C@@H](O)[C@]12C[C@@]3(C)O (some centres undefined)	none
COc1cc(/C=C2/C(=O)NC(=O)N(c3ccccc3)C2=O)ccc1O	none
CCCC1(CCC)C(=O)NC(=NCc2ccccc2)NC1=O	KCNQ2 block -10.3 | KCNQ2 block conf -36.5% | KCNQ1 spec inactive | CHO parental ctr inactive | KCNQ2 patch conf active
Cc1cc(-c2ccccc2)cc(-c2ccccc2)[n+]1CCc1ccccc1	KCNQ2 block -5.72 | Kir21 confirm 45.0% | HEK293 ctr inactive
CCCC1(CCC)C(=O)NC(=Nc2ccccc2)NC1=O	none
CCOC(=O)c1ccc2[nH]c(-c3ccc(S(=O)(=O)F)cc3)cc(=O)c2c1	none (no result: KCNQ2 pot)
O=c1[nH]c(=S)[nH]c(O)c1/C=N/N1CCOCC1	none (no result: KCNQ2 pot)
COc1cccc(-n2c(/C=C/c3ccc(O)c(O)c3)nc3ccccc3c2=O)c1	KCNQ2 block -6.91 | KCNQ2 block conf -28.0% | KCNQ1 spec inactive | CHO parental ctr inactive | KCNQ2 patch conf inactive
O=P(NS(=O)(=O)c1ccccc1)(Oc1ccccc1)Oc1ccccc1	none
CC1CCN(CC#CCOc2ccc(Cl)cc2)CC1	none (no result: KCNQ2 pot)
Cc1cc(O)c(CN2CC=C(c3ccccc3)CC2)cc1C(C)C	none (no result: KCNQ2 pot)
CCOC(=O)c1c(/N=C/C2C(=O)NC(=O)NC2=O)sc2c1CCC2	none
CCCCCCCSc1cc(OC)c(CCNC)cc1OC	KCNQ2 block -7.43 | KCNQ2 block conf -31.0% | KCNQ1 spec inactive | CHO parental ctr inactive | KCNQ2 patch conf inactive | Kir21 confirm 19.5% | HEK293 ctr inactive
Cc1c(NC(NC(=O)CF)C(Cl)(Cl)Cl)c(=O)n(-c2ccccc2)n1C (centres undefined)	none (no result: KCNQ2 pot)
COc1ccc(-n2c(/C=C/c3ccc(O)c(OC)c3)nc3ccccc3c2=O)cc1	none (no result: KCNQ2 pot)
COc1cccc(NP(=O)(Oc2ccc(Cl)cc2)Oc2ccc(Cl)cc2)c1	none (no result: KCNQ2 pot)
O=C(c1cc(C(=O)NCc2ccccc2)c(=O)n(Cc2ccccc2)c1)c1cc(Br)ccc1O	KCNQ2 block -8.25 | KCNQ2 block conf -33.5% | KCNQ1 spec -39.0% | CHO parental ctr -32.0% | KCNQ2 patch conf inactive
COc1ccc(SCC2CN(C)CCC2c2ccc(F)cc2)cc1 (centres undefined)	none (no result: KCNQ2 pot)
CC(C)N(Cc1ccco1)/N=C/c1c(O)n(Cc2ccccc2)c(=O)[nH]c1=O	none (no result: KCNQ2 pot)
COc1cccc(C(=O)C2CCCN(Cc3ccc(F)cc3)C2)c1 (centres undefined)	none
Cn1c(O)c(C=NCCN2CCN(C(=O)Nc3ccccc3)CC2)c(=O)n(C)c1=O	none (no result: KCNQ2 pot)
CCN1CCN(Cc2cccnc2)CC1	none (no result: KCNQ2 pot)
Fc1ccc(C[n+]2c(-c3ccccc3)cc(-c3ccccc3)cc2-c2ccccc2)cc1	KCNQ2 block -6.33 | Kir21 confirm 24.5% | HEK293 ctr inactive
CCOC(=O)c1[nH]c2ccc(OC)cc2c1C(SCC(=O)O)c1ccc(C(F)(F)F)cc1 (centres undefined)	none (no result: KCNQ2 pot)
O=c1c2ccccc2nc(-c2cccs2)n1-c1ccccc1	none (no result: KCNQ2 pot)
C=CCN1CCc2cccc3c2[C@H]1Cc1ccc(O)c(O)c1-3	none (no result: KCNQ2 pot)
O=P(NCc1ccccc1)(Oc1ccccc1)Oc1ccccc1	KCNQ2 block -6.87 | KCNQ2 block conf inactive | KCNQ1 spec inactive | CHO parental ctr inactive
CC1CN2c3ccc([N+](=O)[O-])cc3CC3(C(=O)N(C)C(=O)N(C)C3=O)C2C(C)O1 (centres undefined)	none
COc1cc(/C=C/[N+](=O)[O-])ccc1O	KCNQ2 block -7.11 | KCNQ2 block conf -32.5% | KCNQ1 spec -30.5% | CHO parental ctr -23.5% | KCNQ2 patch conf inactive
CCN(CC)c1ccc(CC2C(=O)N(C)C(=O)N(C)C2=O)cc1	none (no result: KCNQ2 pot)
COc1cccc(NC2=NCCCS2)c1	none (no result: KCNQ2 pot)
Oc1ccc(-[n+]2c(-c3ccccc3)cc(-c3ccccc3)cc2-c2ccccc2)cc1	KCNQ2 block -6.93 | KCNQ2 block conf -27.0% | KCNQ1 spec inactive | CHO parental ctr inactive | Kir21 confirm 44.5% | HEK293 ctr 73.5%
COc1ccc(CN2CCCC(C(=O)c3ccc(Cl)cc3)C2)c(O)c1 (centres undefined)	none (no result: KCNQ2 pot) | Kir21 confirm 67.5% | HEK293 ctr inactive
Nc1nonc1C(=O)N/N=C/c1ccc([N+](=O)[O-])o1	none (no result: KCNQ2 pot)
COc1ccc(CN2CCCC(C(=O)c3sccc3C)C2)cc1O (centres undefined)	none | Kir21 confirm 56.5% | HEK293 ctr inactive
O=C([O-])c1ccc(-[n+]2c(-c3ccccc3)cc(-c3ccccc3)cc2-c2ccccc2)cc1	none (no result: KCNQ2 pot)
NC(N)=N/N=C/c1cn(-c2ccccc2)nc1-c1cccs1	KCNQ2 block -11.3 | KCNQ2 block conf inactive | KCNQ1 spec inactive | CHO parental ctr inactive
COc1cc(CN2CCCC(C(=O)c3sccc3C)C2)cc(OC)c1O (centres undefined)	none
C[n+]1c(-c2ccccc2)cc(-c2ccc(O)cc2)cc1-c1ccccc1	none
S=C1NC2(CCCCC2)NC12CCCCC2	none (no result: KCNQ2 pot)
CC(C)(C)C(=O)Nc1ccc(S(=O)(=O)N2CC3CC(C2)c2cccc(=O)n2C3)cc1 (centres undefined)	none (no result: KCNQ2 pot)
O=P(Nc1ccccc1)(Nc1ccccc1)Oc1ccc(Cl)cc1	KCNQ2 block -9.69 | KCNQ2 block conf inactive | KCNQ1 spec inactive | CHO parental ctr inactive
CCN(CC)c1ccc(/C=C/[N+](=O)[O-])cc1	KCNQ2 block -8.76 | KCNQ2 block conf -75.0% | KCNQ1 spec -79.5% | CHO parental ctr -76.5% | KCNQ2 patch conf inactive
CCOC(C[n+]1c(-c2ccccc2)cc(C)cc1-c1ccccc1)OCC	none
O=C(CNC(=O)c1ccccc1Cl)Nc1ccc(Br)cc1C(=O)c1ccccc1	none

High-throughput results deposited in PubChem by Johns Hopkins Ion Channel Center.
